Results as given in the supplement of paper PMC11732987, “Enantioselective OTUD7B fragment discovery through chemoproteomics screening and high-throughput optimisation” (Communications Chemistry, 2025).

Columns and labels:
Test in all cases: log2 ratio of Biotin-Ahx-Ub-VS probe labelling (fragment/DMSO); higher = less target engagement (more negative = stronger competition), active = hit call of the paper (q ≤ 0.05, log2 ratio ≤ -1)
Details in all cases: compound concentration: 200 uM; treatment time: 3 h
USP34 = USP34 (UniProt Q70CQ2)
Procedure, shortened: (§1)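 HEK293T lysate, 495 µg per sample in Tris/CHAPS/IGEPAL buffer with protease inhibitors, was treated in triplicate with fragment at 200 µM or vehicle for 3 h and then with Biotin-Ahx-Ub-VS at 0.5 µM final for 1 h. Labelled DUBs were NeutrAvidin-enriched, digested with LysC and trypsin, and run by diaPASEF LC-MS/MS. Spectronaut label-free quantities were global-median-normalised, and values are average log2 fragment/vehicle ratios by unpaired t-test on proteins with ≥2 unique peptides.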

USP36 = target: T1, USP36 (UniProt Q9P275)
T1 sequence (whole entry): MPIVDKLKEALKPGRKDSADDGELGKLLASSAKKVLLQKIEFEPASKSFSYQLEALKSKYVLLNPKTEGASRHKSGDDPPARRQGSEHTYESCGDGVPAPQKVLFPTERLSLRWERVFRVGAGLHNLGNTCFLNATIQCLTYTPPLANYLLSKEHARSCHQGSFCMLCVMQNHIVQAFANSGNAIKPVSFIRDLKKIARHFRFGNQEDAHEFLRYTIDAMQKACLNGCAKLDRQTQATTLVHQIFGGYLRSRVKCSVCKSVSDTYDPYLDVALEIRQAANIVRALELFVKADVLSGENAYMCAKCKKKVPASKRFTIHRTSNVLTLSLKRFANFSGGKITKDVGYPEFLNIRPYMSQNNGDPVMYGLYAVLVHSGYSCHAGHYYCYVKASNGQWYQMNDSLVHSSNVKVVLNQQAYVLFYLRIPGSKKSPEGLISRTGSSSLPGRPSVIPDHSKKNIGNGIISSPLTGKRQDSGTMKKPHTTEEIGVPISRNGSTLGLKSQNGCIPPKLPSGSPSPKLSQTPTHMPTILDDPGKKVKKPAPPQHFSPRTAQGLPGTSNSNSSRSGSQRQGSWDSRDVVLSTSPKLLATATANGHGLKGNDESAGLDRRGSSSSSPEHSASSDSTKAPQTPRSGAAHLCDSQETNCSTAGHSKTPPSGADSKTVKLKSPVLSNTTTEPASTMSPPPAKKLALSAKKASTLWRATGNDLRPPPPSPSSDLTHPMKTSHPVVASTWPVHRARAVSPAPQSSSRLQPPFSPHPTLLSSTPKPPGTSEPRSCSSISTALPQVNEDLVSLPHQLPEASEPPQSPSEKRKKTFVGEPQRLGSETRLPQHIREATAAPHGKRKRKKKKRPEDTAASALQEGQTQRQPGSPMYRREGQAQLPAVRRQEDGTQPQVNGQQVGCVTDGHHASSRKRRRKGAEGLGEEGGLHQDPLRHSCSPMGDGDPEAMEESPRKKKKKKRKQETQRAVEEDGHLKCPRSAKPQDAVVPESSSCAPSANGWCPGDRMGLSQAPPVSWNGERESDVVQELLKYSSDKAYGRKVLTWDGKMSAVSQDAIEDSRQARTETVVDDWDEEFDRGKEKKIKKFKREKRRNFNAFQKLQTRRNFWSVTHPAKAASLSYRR
Procedure, shortened: as §1

USP38 = target: T2, USP38 (UniProt Q8NB14)
T2 sequence (whole entry): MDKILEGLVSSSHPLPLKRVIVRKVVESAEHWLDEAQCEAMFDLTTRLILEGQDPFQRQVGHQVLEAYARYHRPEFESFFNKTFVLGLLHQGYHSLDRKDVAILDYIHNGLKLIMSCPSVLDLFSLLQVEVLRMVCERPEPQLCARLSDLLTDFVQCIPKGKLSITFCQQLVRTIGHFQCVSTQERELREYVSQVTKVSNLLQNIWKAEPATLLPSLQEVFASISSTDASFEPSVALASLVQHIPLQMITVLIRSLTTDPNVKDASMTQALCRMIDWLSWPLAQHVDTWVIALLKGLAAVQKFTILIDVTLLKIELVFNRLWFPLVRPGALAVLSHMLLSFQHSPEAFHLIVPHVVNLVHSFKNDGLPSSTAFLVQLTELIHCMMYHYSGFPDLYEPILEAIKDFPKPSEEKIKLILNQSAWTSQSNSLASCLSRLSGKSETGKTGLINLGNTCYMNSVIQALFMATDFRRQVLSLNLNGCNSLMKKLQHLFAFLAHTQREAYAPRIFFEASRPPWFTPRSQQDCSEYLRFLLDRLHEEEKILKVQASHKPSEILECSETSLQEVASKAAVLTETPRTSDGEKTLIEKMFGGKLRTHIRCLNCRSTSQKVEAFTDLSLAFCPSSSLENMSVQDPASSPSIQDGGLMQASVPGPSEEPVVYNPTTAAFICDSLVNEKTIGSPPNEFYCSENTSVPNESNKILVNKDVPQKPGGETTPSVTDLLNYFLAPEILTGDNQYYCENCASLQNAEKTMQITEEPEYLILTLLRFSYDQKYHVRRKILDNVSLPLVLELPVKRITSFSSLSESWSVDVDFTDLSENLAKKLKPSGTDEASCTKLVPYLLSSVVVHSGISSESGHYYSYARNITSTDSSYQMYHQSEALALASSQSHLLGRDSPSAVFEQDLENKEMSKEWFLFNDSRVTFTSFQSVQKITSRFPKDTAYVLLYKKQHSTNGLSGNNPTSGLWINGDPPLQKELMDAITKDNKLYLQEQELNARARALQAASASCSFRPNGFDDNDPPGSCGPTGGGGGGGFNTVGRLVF
Procedure, shortened: as §1

USP39 = target: T3, USP39 (UniProt Q53GS9)
T3 sequence (whole entry): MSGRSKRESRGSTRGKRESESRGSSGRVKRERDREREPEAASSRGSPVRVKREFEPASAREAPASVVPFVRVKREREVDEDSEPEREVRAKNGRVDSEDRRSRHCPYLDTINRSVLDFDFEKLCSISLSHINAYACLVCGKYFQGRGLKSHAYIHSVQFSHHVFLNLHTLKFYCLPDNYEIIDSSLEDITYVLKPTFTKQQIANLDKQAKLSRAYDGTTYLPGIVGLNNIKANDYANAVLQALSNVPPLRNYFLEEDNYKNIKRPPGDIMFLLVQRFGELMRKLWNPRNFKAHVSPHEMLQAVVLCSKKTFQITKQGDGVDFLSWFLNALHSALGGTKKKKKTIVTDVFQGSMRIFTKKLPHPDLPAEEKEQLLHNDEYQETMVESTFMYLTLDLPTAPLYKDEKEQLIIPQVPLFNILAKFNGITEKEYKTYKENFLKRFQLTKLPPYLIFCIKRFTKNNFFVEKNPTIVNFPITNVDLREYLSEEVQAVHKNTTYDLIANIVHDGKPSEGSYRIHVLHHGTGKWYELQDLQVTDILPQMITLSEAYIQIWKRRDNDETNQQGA
Procedure, shortened: as §1

USP4 = target: T4, USP4 (UniProt Q13107)
T4 sequence (whole entry): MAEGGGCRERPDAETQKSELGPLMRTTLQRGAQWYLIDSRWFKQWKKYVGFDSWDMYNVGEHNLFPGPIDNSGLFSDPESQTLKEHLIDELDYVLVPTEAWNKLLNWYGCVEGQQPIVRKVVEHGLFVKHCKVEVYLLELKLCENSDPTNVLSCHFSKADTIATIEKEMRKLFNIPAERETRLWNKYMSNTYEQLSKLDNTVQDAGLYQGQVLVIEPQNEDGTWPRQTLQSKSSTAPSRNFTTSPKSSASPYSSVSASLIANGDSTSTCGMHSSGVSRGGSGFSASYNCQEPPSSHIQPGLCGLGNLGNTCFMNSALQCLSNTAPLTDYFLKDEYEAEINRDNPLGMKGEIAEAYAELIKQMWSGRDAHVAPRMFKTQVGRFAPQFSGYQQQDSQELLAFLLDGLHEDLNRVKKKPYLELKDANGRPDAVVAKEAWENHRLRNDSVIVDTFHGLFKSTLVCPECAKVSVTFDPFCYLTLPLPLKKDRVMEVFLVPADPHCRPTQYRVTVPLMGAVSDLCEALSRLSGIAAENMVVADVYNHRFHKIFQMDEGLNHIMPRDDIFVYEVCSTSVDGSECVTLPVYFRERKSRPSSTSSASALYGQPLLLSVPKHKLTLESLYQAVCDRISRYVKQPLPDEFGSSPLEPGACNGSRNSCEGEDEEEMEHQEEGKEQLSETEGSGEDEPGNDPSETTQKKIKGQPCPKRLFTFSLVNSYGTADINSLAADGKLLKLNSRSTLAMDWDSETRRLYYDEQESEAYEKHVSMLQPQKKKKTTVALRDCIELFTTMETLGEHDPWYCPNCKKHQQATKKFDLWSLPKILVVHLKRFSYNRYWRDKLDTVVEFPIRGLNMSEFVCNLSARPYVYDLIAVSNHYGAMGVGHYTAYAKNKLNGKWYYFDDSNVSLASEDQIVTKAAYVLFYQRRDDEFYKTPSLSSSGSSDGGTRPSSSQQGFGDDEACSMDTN
Procedure, shortened: as §1

Measured: log2 ratio of Biotin-Ahx-Ub-VS probe labelling

Chain of USP34 (Q70CQ2 whole entry, the tested form may be a part): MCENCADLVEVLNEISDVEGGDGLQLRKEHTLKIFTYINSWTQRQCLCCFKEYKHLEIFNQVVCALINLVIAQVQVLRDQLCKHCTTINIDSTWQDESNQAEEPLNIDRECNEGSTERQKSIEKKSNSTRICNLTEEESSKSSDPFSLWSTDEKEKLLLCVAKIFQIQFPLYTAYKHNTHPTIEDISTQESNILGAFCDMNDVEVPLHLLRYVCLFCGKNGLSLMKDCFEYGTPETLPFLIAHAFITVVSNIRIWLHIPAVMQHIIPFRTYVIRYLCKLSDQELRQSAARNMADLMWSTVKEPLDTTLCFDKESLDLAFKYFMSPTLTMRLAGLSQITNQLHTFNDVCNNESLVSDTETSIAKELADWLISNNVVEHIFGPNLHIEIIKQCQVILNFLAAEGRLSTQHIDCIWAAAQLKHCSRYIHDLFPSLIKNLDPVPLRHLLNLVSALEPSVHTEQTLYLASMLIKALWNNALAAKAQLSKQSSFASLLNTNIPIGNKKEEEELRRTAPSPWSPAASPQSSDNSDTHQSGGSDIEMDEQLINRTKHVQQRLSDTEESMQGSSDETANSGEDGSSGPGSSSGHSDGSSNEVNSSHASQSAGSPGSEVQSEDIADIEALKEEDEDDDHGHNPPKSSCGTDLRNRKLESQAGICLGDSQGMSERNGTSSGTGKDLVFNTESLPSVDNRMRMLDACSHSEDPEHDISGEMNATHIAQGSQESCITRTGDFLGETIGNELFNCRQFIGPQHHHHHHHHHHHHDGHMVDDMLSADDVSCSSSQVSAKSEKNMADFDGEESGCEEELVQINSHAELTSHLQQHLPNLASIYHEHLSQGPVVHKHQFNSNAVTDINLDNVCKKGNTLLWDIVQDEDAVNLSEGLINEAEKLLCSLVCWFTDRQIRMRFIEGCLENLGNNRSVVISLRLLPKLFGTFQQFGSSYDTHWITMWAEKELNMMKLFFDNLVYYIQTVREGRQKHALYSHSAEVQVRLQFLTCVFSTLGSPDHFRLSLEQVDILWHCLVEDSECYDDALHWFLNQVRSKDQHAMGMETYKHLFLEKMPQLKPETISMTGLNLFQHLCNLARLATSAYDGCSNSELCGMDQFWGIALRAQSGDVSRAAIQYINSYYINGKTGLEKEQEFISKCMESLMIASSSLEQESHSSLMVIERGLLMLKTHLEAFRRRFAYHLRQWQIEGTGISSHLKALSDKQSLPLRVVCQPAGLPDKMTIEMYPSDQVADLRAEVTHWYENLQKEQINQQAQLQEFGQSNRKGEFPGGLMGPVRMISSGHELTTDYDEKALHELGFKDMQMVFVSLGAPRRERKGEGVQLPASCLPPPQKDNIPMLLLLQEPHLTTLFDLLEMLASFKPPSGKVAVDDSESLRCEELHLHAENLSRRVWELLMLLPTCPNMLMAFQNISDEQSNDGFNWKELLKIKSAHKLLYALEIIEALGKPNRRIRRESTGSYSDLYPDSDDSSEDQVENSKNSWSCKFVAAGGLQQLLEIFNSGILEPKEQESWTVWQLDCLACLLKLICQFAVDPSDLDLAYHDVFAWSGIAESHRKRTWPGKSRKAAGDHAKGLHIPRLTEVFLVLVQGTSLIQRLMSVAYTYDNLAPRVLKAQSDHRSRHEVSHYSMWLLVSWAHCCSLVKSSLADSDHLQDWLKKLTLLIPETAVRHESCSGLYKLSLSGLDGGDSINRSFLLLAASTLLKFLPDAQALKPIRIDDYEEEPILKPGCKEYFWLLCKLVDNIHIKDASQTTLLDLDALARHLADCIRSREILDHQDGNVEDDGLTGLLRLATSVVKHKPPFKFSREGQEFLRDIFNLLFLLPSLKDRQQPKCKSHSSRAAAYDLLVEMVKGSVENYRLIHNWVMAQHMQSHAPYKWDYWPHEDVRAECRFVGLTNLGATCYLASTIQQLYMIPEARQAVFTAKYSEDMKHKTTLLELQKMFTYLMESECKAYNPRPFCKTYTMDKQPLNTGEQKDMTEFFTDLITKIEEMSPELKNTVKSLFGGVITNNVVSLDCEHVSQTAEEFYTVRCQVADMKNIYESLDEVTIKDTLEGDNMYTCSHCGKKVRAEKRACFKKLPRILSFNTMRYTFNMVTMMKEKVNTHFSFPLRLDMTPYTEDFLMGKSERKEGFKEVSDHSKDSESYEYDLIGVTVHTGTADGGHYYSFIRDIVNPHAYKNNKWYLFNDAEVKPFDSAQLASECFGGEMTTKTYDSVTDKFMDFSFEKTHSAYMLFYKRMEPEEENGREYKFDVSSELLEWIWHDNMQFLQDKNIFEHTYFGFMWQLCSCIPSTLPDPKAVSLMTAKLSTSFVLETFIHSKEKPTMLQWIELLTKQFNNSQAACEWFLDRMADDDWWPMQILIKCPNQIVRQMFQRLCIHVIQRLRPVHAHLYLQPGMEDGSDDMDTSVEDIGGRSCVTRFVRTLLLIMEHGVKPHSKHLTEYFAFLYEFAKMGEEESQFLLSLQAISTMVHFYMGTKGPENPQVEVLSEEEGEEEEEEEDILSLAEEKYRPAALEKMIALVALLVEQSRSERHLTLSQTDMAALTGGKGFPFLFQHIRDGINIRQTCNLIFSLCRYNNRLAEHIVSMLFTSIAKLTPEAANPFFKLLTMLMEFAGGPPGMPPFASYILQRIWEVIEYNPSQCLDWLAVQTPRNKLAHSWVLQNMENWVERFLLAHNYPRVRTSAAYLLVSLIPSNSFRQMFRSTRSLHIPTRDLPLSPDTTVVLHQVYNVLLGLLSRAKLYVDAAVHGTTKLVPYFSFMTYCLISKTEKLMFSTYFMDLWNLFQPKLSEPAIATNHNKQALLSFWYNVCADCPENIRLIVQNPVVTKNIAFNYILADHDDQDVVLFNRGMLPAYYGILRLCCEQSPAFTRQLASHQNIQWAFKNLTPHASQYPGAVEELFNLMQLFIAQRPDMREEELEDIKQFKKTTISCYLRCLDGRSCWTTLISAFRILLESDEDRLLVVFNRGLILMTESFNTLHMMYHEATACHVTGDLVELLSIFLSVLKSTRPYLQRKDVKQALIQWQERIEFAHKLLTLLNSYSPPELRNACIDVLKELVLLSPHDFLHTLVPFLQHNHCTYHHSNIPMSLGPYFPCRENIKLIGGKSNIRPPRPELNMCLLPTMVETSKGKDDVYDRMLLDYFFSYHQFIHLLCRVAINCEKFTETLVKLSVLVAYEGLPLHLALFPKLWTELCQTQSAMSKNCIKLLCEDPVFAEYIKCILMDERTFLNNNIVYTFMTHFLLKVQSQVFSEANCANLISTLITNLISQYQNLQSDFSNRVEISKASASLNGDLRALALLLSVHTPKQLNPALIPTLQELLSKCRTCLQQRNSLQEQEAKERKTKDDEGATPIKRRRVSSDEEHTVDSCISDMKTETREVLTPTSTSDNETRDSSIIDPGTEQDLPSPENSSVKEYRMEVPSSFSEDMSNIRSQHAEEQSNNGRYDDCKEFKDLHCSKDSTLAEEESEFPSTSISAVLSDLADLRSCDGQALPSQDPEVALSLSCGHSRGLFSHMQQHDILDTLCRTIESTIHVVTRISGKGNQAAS

O=C(CCl)Nc1ccccc1C(F)(F)F
inactive: USP34 -0.296 | USP36 0.187 | USP38 -0.0183 | USP39 0.198 | USP4 -0.1
